# Reference: PubChem BioAssay AID624305 (National Center for Advancing Translational Sciences (NCATS), 2012)
# Records with an inconclusive call do not appear. Where a call stands in place of a potency, no number is given. Values without a mark were called inactive. Activity calls are given as the source filed them. The call rests on the fitted dose curve; in most records, active means well fitted activation curve with a large enough effect; inconclusive means small, poorly fitted or top-dose-only effect; inactive means no such curve, though single readings can be large or run the other way.
# Assay: qHTS assay for re-activators of p53 using a Luc reporter: Hit Validation; further: nearly all actives have a fitted effect of over 75% in size
# Conditions: p53-responsive luciferase reporter cells, luminescence, H1299 line expressing heat-sensitive Ala138Val p53; series mostly up to 46.1 µM
# In short: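 Hit confirmation with a 1:5 dilution series, at 37 deg C for 24 hrs, in H1299 cells co-expressing temperature-sensitive p53-A138V and p53-responsive luciferase. Nocodazole served as control; luminescence read after 10 min with detection reagent.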
# Potency means the concentration at half of the fitted maximal effect.
Compound,Potency,activation
O=c1oc(-c2ccc(O)c(O)c2)cc2cc(O)cc(O)c12,11.6 µM (active),
CC1(C)CC(=O)CC(=O)/C1=N\Nc1c(Cl)cc(Cl)cc1Cl,inactive,
Cc1ccccc1-c1noc(N)c1C#N,inactive,
O=C(CC(Nc1ccc(F)cc1)C(=O)OCC(=O)c1cccs1)c1ccccc1 (stereo unspecified),inactive,
O=C(Nc1ccc2c(c1)CCC2)c1ccccc1F,0.366 µM (active),
COc1ccccc1-c1c(C)nn2c(C)c(C(C)=O)cnc12,inactive,
CC(=O)N/C(=C/c1ccc2c(c1)OCO2)C(=O)Nc1ccccc1,inactive,
O=C(Cn1cc2c(n1)CCCCC2)NC1CCCCCC1,inactive,
O=C(CC(=O)c1ccccc1O)c1cccc(F)c1,inactive,
O=C1c2cccc3cc([N+](=O)[O-])cc(c23)C(=O)N1CCN1CCCC1,inactive,
COCC(C)NC(=O)C1CC(=O)N(c2ccc(C)cc2)C1 (stereo unspecified),,-21.3% [at 9.22 µM]
Cc1ccccc1C(=O)Nc1ccc(Br)cn1,3.66 µM (active),
CC(C)OC(=O)CCCCCN1C(=O)CSC1=S,inactive,
Cc1cccc(-n2c(O)c(C=Nc3ccccc3N)c(=O)[nH]c2=O)c1,inactive,
Cc1cccc(C(=O)OCC(=O)N2CCCCCC2)c1O,5.17 µM (active),
COc1cccc(Oc2ccc(N)cn2)c1,inactive,
NNC(=O)c1cccc(O)c1,inactive,
Cc1ccc(NC(=O)C2CCCO2)cc1[N+](=O)[O-] (stereo unspecified),inactive,
Cc1ccc(-n2c(C)cc(C(=O)CSc3nnc4ccccn34)c2C)cc1,6.51 µM (active),
O=c1[nH]c(N/N=C/c2ccc(O)cc2)nc2ccccc12,4.61 µM (active),
Nc1nonc1-n1nnc(C(=O)N/N=C/c2cc(Br)ccc2O)c1CSC1=NCCS1,,-26.8% [at 9.22 µM]
